The full ranking holds about 8,300 sequences; the median of “log2 fold change of degron read counts, EGFP-low vs EGFP+ sorted cells (limma voom), compound-induced degradation” is about -1.1, and the highest 2% start at about 3.2. The full list was thinned out, with the highest values kept by preference.
T1: CRBN, Q96SW2
T1 chain: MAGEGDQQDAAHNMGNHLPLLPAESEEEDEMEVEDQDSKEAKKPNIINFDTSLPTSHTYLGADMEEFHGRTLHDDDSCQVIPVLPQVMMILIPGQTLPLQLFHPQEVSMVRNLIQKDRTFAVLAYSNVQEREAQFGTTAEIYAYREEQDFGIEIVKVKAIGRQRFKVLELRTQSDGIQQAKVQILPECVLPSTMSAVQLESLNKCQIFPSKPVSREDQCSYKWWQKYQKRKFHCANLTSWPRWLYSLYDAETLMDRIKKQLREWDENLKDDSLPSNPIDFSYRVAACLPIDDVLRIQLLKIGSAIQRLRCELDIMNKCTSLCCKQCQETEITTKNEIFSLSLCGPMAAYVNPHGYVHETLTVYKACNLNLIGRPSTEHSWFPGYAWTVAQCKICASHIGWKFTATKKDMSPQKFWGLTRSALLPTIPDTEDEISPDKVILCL

B1: 46F_47R_49P_50V_52G_53A_54V_55F_67L_, Q9UKT9 (peptide)
chain: FRCPVCGAVFTQKGNLLRHIKL
B2: 46F_47K_49S_50V_52G_53H_54M_55F_67L_, Q9UKT9 (peptide)
chain: FKCSVCGHMFTQKGNLLRHIKL
B3: 46L_47I_49N_50Q_52G_53F_54D_55C_67L_, Q9UKT9 (peptide)
chain: LICNQCGFDCTQKGNLLRHIKL
B4: 46F_47Y_49D_50I_52G_53A_54M_55F_67L_, Q9UKT9 (peptide)
chain: FYCDICGAMFTQKGNLLRHIKL
B5: 46F_47R_49N_50Q_52G_53H_54N_55F_67L_, Q9UKT9 (peptide)
chain: FRCNQCGHNFTQKGNLLRHIKL
B6: 46F_47R_49D_50V_52G_53A_54P_55F_67L_, Q9UKT9 (peptide)
chain: FRCDVCGAPFTQKGNLLRHIKL
B7: 46F_47R_49N_50V_52G_53A_54P_55F_67L_, Q9UKT9 (peptide)
chain: FRCNVCGAPFTQKGNLLRHIKL
B8: 46F_47Q_49D_50V_52G_53A_54P_55F_67L_, Q9UKT9 (peptide)
chain: FQCDVCGAPFTQKGNLLRHIKL
B9: 46F_47L_49N_50V_52G_53A_54P_55F_67L_, Q9UKT9 (peptide)
chain: FLCNVCGAPFTQKGNLLRHIKL
B10: 46F_47R_49P_50V_52G_53A_54P_55F_67L_, Q9UKT9 (peptide)
chain: FRCPVCGAPFTQKGNLLRHIKL
B11: 46F_47F_49P_50V_52G_53A_54P_55F_67L_, Q9UKT9 (peptide)
chain: FFCPVCGAPFTQKGNLLRHIKL
B12: 46F_47V_49D_50V_52G_53A_54P_55F_67L_, Q9UKT9 (peptide)
chain: FVCDVCGAPFTQKGNLLRHIKL
B13: 46F_47F_49D_50V_52G_53A_54P_55F_67L_, Q9UKT9 (peptide)
chain: FFCDVCGAPFTQKGNLLRHIKL
B14: 46F_47G_49D_50V_52G_53A_54P_55F_67L_, Q9UKT9 (peptide)
chain: FGCDVCGAPFTQKGNLLRHIKL
B15: 46F_47Q_49P_50V_52G_53A_54P_55F_67L_, Q9UKT9 (peptide)
chain: FQCPVCGAPFTQKGNLLRHIKL
B16: 46F_47Q_49N_50V_52G_53A_54P_55F_67L_, Q9UKT9 (peptide)
chain: FQCNVCGAPFTQKGNLLRHIKL
B17: 46F_47F_49N_50V_52G_53A_54P_55F_67L_, Q9UKT9 (peptide)
chain: FFCNVCGAPFTQKGNLLRHIKL
B18: 46F_47N_49E_50I_52G_53A_54L_55F_67L_, Q9UKT9 (peptide)
chain: FNCEICGALFTQKGNLLRHIKL

Target: T1, CRBN, Q96SW2
Experiment: log2 fold change of degron read counts, EGFP-low vs EGFP+ sorted cells (limma voom), compound-induced degradation; higher = more compound-induced degradation of the degron-EGFP fusion; degrons are variants of IKZF1/3 zinc finger 2; compound dose not given here
Settings: Jurkat, 18 h
[1] = compound: compound 19 (5-tert-butyl-thalidomide)
[2] = compound: compound 22 (5-morpholino-thalidomide)
[3] = compound: compound 33 (diphenyl IMiD analogue)
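Further: pooled lentiviral library of zinc finger degron-EGFP fusions in mCherry-positive Jurkat cells, FACS-sorted after compound exposure, with degron abundance counted by next-generation sequencing.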

Row | Sequence | log2 fold change of degron read counts [1] | log2 fold change of degron read counts [2] | log2 fold change of degron read counts [3] | log2 fold change of degron read counts (compound: thalidomide)
1 | B1 | -1.2 | -0.699 | 1.54 | 1.18
2 | B2 | -3.17 | -3 | -3.02 | -2.7
3 | B3 | -3.41 | -3.2 | -2.9 | -2.97
4 | B4 | 2.46 | 1.99 | 0.476 | -1.55
5 | B5 | -2.02 | -3.14 | -2.79 | -2.26
6 | B6 | 2.07 | 3.3 | 3.21 | 2.88
7 | B7 | 2.26 | 2.96 | 2.94 | 2.77
8 | B8 | 0.996 | 2.11 | -0.0653 | 2.48
9 | B9 | -0.289 | 0.405 | 1.47 | 1.32
10 | B10 | 3.29 | 3.62 | 3.27 | 3.51
11 | B11 | 3.53 | 2.84 | 2.23 | 1.5
12 | B12 | -0.0613 | 2.93 | 1.05 | 2.09
13 | B13 | 2.96 | 1.95 | 0.307 | -0.766
14 | B14 | -1.15 | -2.27 | -2.07 | -2.21
15 | B15 | 3.11 | 3.34 | 2.34 | 3.87
16 | B16 | 0.618 | 2.01 | 0.742 | 2.69
17 | B17 | 2.8 | 1.44 | 0.47 | -0.472
18 | B18 | 0.13 | -1.53 | -0.743 | -1.13

Source: the supplement of paper PMC12645437, “Orthogonal IMiD-Degron Pairs Induce Selective Protein Degradation in Cells” (ACS Chemical Biology, 2025)
